Reference: PubChem BioAssay

Assay: basal RPMI8226 viability, no added stimulus, profiling panel, cell-based, calcein-AM fluorescence, 48 h, PK04 Diversity Set (AID 1166);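 note: cells grown under basal conditions without added stimulus; test concentration not given here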
Conditions: RPMI8226 myeloma viability, higher = more signal
`[N-]=[N+]=Nc1ccccc1[C@H]1OC(c2ccc(OCCCO)cc2)=N[C@@]1(Cc1ccccc1)C(=O)N1CCOCC1` showed a z-score of -3.94. With `CN1C(=O)C2C=CC(C(O)c3ccccc3)N(N3CCCCC3)C2C1=O` (stereo not given) the z-score was 0.539. For `C=CCC(OC(C)=O)[C@@H]1[C@@H](N(Cc2ccc(-c3ccccc3)cc2)C(=O)Cc2ccc(F)cc2)c2cc(OCCCO)ccc2N1C(=O)c1ccc2ccccc2c1` (stereo not given in full), the z-score was -0.344. `COc1cc(CO)cc(I)c1O[C@H]1C=C(C(=O)NCCO)C[C@@H](N(C(=O)c2cc3ccccc3oc2=O)C2CCCCCC2)[C@@H]1O` showed a z-score of -0.704. For `CCCNC(=O)[C@@]1(Sc2ccc(C)cc2)CC(=O)N(Cc2ccccc2C(F)(F)F)[C@@H]1c1ccc(CO)cc1I`, the z-score was -2.56. Work on `NC(=O)[C@@H]1[C@H]2C(=O)O[C@H](c3ccccc3)[C@H](c3ccccc3)N2[C@H](c2ccc(OCCO)cc2)[C@@]12C(=O)Nc1ccc(C#CC3=CCCCC3)cc12` yielded a z-score of -4.06. `COCCCNC(=O)[C@@]1(Cc2ccccc2)N=C(c2ccc(OCCCO)cc2)O[C@H]1c1ccccc1CN=[N+]=[N-]` gave a z-score of -1.75. `Cc1ccc(C2C3C(=O)CC4C(=O)N(c5ccccc5)C(=O)C4C3CN2S(=O)(=O)c2ccc(C)cc2)cc1` (stereo not given) showed a z-score of 0.563. Work on `O=C(NC1CC1)[C@@H]1c2ccccc2C(=O)N(Cc2cc(F)cc(C(F)(F)F)c2)[C@H]1c1ccc(CO)cc1` yielded a z-score of 0.88. With `COc1cc2c(cc1O)C(c1cccs1)N(Cc1cccc(OC(F)(F)F)c1)CC2` (stereo not given) the z-score was -4.49. `CCOC(=O)C1=CC[C@@H](c2ccccc2)N(S(=O)(=O)c2ccc(C)cc2)[C@H]1c1ccc(CC)cc1` gave a z-score of 0.0825. With `CN1CCC(CCCO)=CC1c1cccs1` (stereo not given) the z-score was 0.0383. In the case of `CCCCCN1CC=CC23O[C@@H]4C=CCOC(=O)[C@@H]4[C@H]2C(=O)N(C(C)CO)[C@@H]3C1=O` (stereo not given in full), the z-score was -0.0937. Work on `Cc1ccc(S[C@]2(C(=O)NCC(C)C)CC(=O)N(Cc3cc(C(F)(F)F)cc(C(F)(F)F)c3)[C@@H]2c2ccc(CO)cc2)cc1` yielded a z-score of -0.744. In the case of `CC1CC/C=C\[C@H]2OC34C=CCN(Cn5nnc6ccccc65)C(=O)[C@H]3N(CCCCCO)C(=O)[C@@H]4C2C(=O)O1` (stereo not given in full), the z-score was -0.0074. Compound `COc1ccc([Si](C)(C)[C@@H]2[C@@H](CCO)O[C@]3(C(=O)N(Cc4cccc(N5CCOC5=O)c4)c4ccccc43)[C@H]2C)cc1` has a z-score of -4.17. For `CCCCN1CC=CC23O[C@@H]4C=CCCOC(=O)C4[C@H]2C(=O)N(CCCCCO)[C@@H]3C1=O` (stereo not given in full), the z-score was 0.916. Compound `COc1ccc(CCNC(=O)[C@@]2(C)c3ccccc3C(=O)N(c3ccc(C)cn3)[C@H]2c2ccc(CO)cc2)cc1` has a z-score of -0.081. `COC(=O)[C@@]1(Cc2ccc(OC)cc2)[C@H]2c3cc(C(=O)N4CCCC4)n(Cc4nc5ccccc5[nH]4)c3C[C@H]2CN1C(=O)c1ccccc1` gave a z-score of -2.35. For `[N-]=[N+]=NCc1ccccc1[C@@H]1OC(c2ccc(OCCCO)cc2)=N[C@]1(CCS(=O)(=O)c1ccccc1)C(=O)N1CCOCC1`, the z-score was -1.6. `CCOC(=O)C1=CC[C@H]2C(=O)N(c3ccccc3)C(=O)[C@@H]12` showed a z-score of 0.217. With `COC(=O)[C@@]1(Cc2ccc(F)cc2)[C@H]2c3cc(C(=O)N(C)C)n(Cc4ccc(C)o4)c3C[C@H]2CN1C(=O)c1ccccc1` the z-score was -2.03. Compound `OCCCC1=CC(C2CC2)N(Cc2cccc(OC(F)(F)F)c2)CC1` (stereo not given) has a z-score of 0.0997. For `CCOc1cc(C(O)C2C=CC3C(=O)N(c4ccccc4)C(=O)C3N2Nc2ccc(C(C)C)cc2)ccc1O` (stereo not given), the z-score was -1.16. Work on `CO[C@H]1O[C@H](CO)[C@@H](OC(=O)Nc2ccccc2)[C@@H]2OC(=O)[C@@H](Cc3ccc4ccccc4c3)C/C=C/C[C@H](Cc3ccc4ccccc4c3)C(=O)O[C@@H]12` yielded a z-score of 0.575. For `CCOC(=O)C[C@H]1[C@H](OC(=O)c2ccc(C(=O)c3ccccc3)cc2)[C@@H](NC(=O)Cc2ccc(OC)cc2)c2cc(OCCCO)ccc2N1C(=O)c1ccc2ccccc2n1`, the z-score was -0.614. `C=CC[C@]1(C(=O)N2CCOCC2)N=C(c2ccc(OCCCO)cc2)O[C@H]1c1ccccc1N=[N+]=[N-]` gave a z-score of -1.8. Work on `NC(=O)[C@@H]1[C@H]2C(=O)O[C@H](c3ccccc3)[C@H](c3ccccc3)N2[C@H](c2ccc(O)cc2)[C@@]12C(=O)Nc1ccc(C#CC3=CCCCC3)cc12` yielded a z-score of -4.17. Work on `COCCCNC(=O)[C@]1(Cc2ccccc2)N=C(c2ccc(OCCCO)cc2)O[C@@H]1c1ccccc1CN=[N+]=[N-]` yielded a z-score of -2.52. `CC(C)(C)OC(=O)CC[C@]1(C(N)=O)N=C(c2ccc(OCCCO)cc2)O[C@H]1c1ccccc1` showed a z-score of 0.37.
